# Laboratory results reported in PubChem BioAssay (NCATS).
# Results filed as inconclusive are left out. Calls of active or inactive are those of the source. Calls follow the shape of the dose curve; as a rule, active = well fitted cell-killing curve with a large enough effect; inconclusive = small, poorly fitted or top-dose-only effect; inactive = no such curve, though single readings can be large or run the other way.
# Test: Quantitative High-Throughput drug screen in 47 multiple myeloma cell lines against the NCATS MIPE library collection: JIM3_ECACC cell viability assay (AID 1918963; also: nearly all actives have a fitted effect of over 35% in size)
# Settings: JIM3 myeloma viability, CellTiter-Glo ATP, 48 h; series mostly up to 45.8 µM; viability, percent of control: at the top concentration
# From the text: PI: Beverly A. Mock Ph.D.
# Laboratory of Cancer Biology and Genetics,
# Center for Cancer Research, National Cancer Institute,
# National Institute of Health, Bethesda, Maryland
# Drug resistance and disease progression are common in multiple myeloma (MM) patients, underscoring the need for new therapeutic combinations. […] We hypothesized that effective combinations would reduce MYC expression and enhance p16 activity. […] These preclinical data identify potentially useful drug combinations for evaluation in drug-resistant MM and reveal potential mechanisms of combined drug sensitivity.
# Described herein is the primary MIPE qHTS used to cherrypick compounds. Validated compounds were then further tested for potential synergistic activiy.
# [1] Peat TJ, Gaikwad SM, Dubois W, Gyabaah-Kessie N, Zhang S, Gorjifard S, Phyo Z, Andres M, Hughitt VK, Simpson RM, Miller MA, Girvin AT, Taylor A, Williams D, D'Antonio N, Zhang Y, Rajagopalan A, Flietner E, Wilson K, Zhang X, Shinn P, Klumpp-Thomas C, McKnight C, Itkin Z, Chen L, Kazandijian D, Zhang J, Michalowski AM, Simmons JK, Keats J, Thomas CJ, Mock BA. Drug combinations identified by high-throughput screening promote cell cycle transition and upregulate Smad pathways in myeloma. Cancer Lett. 2023 Aug 1;568:216284. doi: 10.1016/j.canlet.2023.216284. Epub 2023 Jun 24. PMID: 37356470; PMCID: PMC10408729.
# SEQUENCE No. (e.g., 1, 2, 3, etc.); […] (e.g., Cells, Incubation, Reagent, etc.); VALUE and DESCRIPTION.
# 1; Cells; 5 uL; white, solid bottom 1536-well Greiner assay plate.
# 2; Compounds; 23 nL; Kalypsis pin tool (Wako USA) equipped with a 1536-well pin head to transfer to the assay plates.
# 3; Incubation; 48 hours; 37C incubation.
# 4; Reagent;5uL; CellTiter Glo (Promega).
# 5; Detector; 425V; Luminescence; Viewlux PerkinElmer.
# NOTES (numbers refer to Sequence numbers above)
# 1. The cell-based screening methods employed in this study were like those previously published. Briefly, the corresponding myeloma cell lines were screened in 1,536-well plates with 500 cells, 5-uL per well for inhibition of cell viability (assessed by measuring ATP levels with CellTiterGlo).
# 2. NCATS MIPE 4.0 library of approved and investigational drugs were added using the Kalypsis pin tool. Wells treated with DMSO only for 100% viability and media only wells for 0% viability were used as controls.
# 3. The assay plates were covered and incubated for 48 hours in a 37C, 5% CO2 incubator with controlled humidity.
# 4. After 48 hours, CellTilter-GloTM luminescent substrate mix (Promega) reagent was added to the assay plate and plates we incubated for 5 min at room temperature.
# 5. Signal was measured as median relative luminescence units on a ViewLux (PerkinElmer) multiplate reader.
# [1] Heske CM, Davis MI, Baumgart JT, Wilson K, Gormally MV, Chen L, Zhang X, Ceribelli M, Duveau DY, Guha R, Ferrer M, Arnaldez FI, Ji J, Tran HL, Zhang Y, Mendoza A, Helman LJ, Thomas CJ. Matrix Screen Identifies Synergistic Combination of PARP Inhibitors and Nicotinamide Phosphoribosyltransferase (NAMPT) Inhibitors in Ewing Sarcoma. Clin Cancer Res. 2017 Dec 1;23(23):7301-7311. doi: 10.1158/1078-0432.CCR-17-1121. Epub 2017 Sep 12. PMID: 28899971; PMCID: PMC6636827.
# Potency is read from the fitted curve at half-maximal effect.
Structure (SMILES),"viability, percent of control",Potency
Cc1cc(C(C)(C)C)c(O)c(C)c1CC1=NCCN1,112% (inactive),
O=C1Cc2cc(CCN3CCN(c4nsc5ccccc45)CC3)c(Cl)cc2N1,,23.5 µM (active)
CC(C)NCC(O)COc1ccc(CCOCC2CC2)cc1 (stereo not given),97.7% (inactive),
C[C@@H]1CC(=O)NN=C1c1ccc(NN=C(C#N)C#N)cc1,,20.9 µM (active)
Cc1cc(C(C)(C)C)cc(C)c1CC1=NCCN1,115% (inactive),
Nc1nc2c(ncn2COC(CO)CO)c(=O)[nH]1,,2.64 µM (active)
Fc1ccc([C@@H]2CCNC[C@H]2COc2ccc3c(c2)OCO3)cc1,93.7% (inactive),
CNCCCC12CCC(c3ccccc31)c1ccccc12,,20.9 µM (active)
CN(C)CCCN1c2ccccc2CCc2ccc(Cl)cc21,,4.69 µM (active)
CN(CCOc1ccc(NS(C)(=O)=O)cc1)CCc1ccc(NS(C)(=O)=O)cc1,109% (inactive),
Clc1ccc2nsnc2c1NC1=NCCN1,120% (inactive),
CN(C)CCOC(c1ccccc1)c1ccccc1,,23.5 µM (active)
CC(C)NCC(O)c1ccc(O)c(O)c1 (stereo not given),120% (inactive),
NC(=O)NO,,0.187 µM (active)
NC(=O)OCC(COC(N)=O)c1ccccc1,103% (inactive),
CN1C(C(=O)Nc2ccccn2)=C(O)c2ccccc2S1(=O)=O,112% (inactive),
CN1C2CCC1CC(OC(=O)C(CO)c1ccccc1)C2 (stereo not given),100% (inactive),
COc1cc2c(c(OC)c1OC)-c1ccc(OC)c(=O)cc1[C@@H](NC(C)=O)CC2,12.8% (inactive),
COc1ccc(C2CNC(=O)C2)cc1OC1CCCC1 (stereo not given),116% (inactive),
CCOC(=O)c1ncn2c1CN(C)C(=O)c1cc(F)ccc1-2,110% (inactive),

Structure (SMILES),"viability, percent of control",Potency
COc1ccccc1OCC(O)CN1CCN(CC(=O)Nc2c(C)cccc2C)CC1 (stereo not given),116% (inactive),
COc1nc(C)nc(Cl)c1NC1=NCCN1,105% (inactive),
Clc1ccccc1C(c1ccccc1)(c1ccccc1)n1ccnc1,,18.7 µM (active)
CC(C)(C)C(=O)Oc1ccc(S(=O)(=O)Nc2ccccc2C(=O)NCC(=O)O)cc1,101% (inactive),
COc1ccc2c(c1)c(CC(=O)O)c(C)n2C(=O)c1ccc(Cl)cc1,93.4% (inactive),
Nc1c2c(nc3ccccc13)CCCC2,116% (inactive),
Cn1c(=O)c2c(ncn2C)n(C)c1=O,104% (inactive),
CC1(CN2CCC(n3c(=O)[nH]c4ccccc43)CC2)OCc2ccccc2-n2cccc21 (stereo not given),96.2% (inactive),
CN1CCN2c3ccccc3Cc3ccccc3C2C1 (stereo not given),,20.9 µM (active)
CCN1CCCC1CNC(=O)c1cc(S(=O)(=O)CC)c(N)cc1OC (stereo not given),134% (inactive),
CC[N+](CC)(CC)CCOc1cccc(OCC[N+](CC)(CC)CC)c1OCC[N+](CC)(CC)CC,94.9% (inactive),
Cc1ccc(C(=O)Nc2ccc(S(=O)(=O)O)c3cc(S(=O)(=O)O)cc(S(=O)(=O)O)c23)cc1NC(=O)c1cccc(NC(=O)Nc2cccc(C(=O)Nc3cc(C(=O)Nc4ccc(S(=O)(=O)O)c5cc(S(=O)(=O)O)cc(S(=O)(=O)O)c45)ccc3C)c2)c1,,16.6 µM (active)
CC(C)(Oc1ccc(C2CC2(Cl)Cl)cc1)C(=O)O (stereo not given),116% [at 92.2 µM] (inactive),
Cn1c(=O)c2[nH]cnc2n(C)c1=O,114% (inactive),
Cc1ccccc1N1C(=O)c2cc(S(N)(=O)=O)c(Cl)cc2NC1C (stereo not given),103% (inactive),
O=C1N(c2ccccc2)c2ccccc2C1(Cc1ccncc1)Cc1ccncc1,116% (inactive),
CC(C)C(=O)Nc1ccc([N+](=O)[O-])c(C(F)(F)F)c1,,8.33 µM (active)
NC12CC3CC(CC(C3)C1)C2,104% (inactive),
CS(=O)(=O)Nc1ccc([N+](=O)[O-])cc1Oc1ccccc1,103% (inactive),
CCc1cccc2c3c([nH]c12)C(CC)(CC(=O)O)OCC3 (stereo not given),111% (inactive),
